Results filed as inconclusive are left out. The source made the active and inactive calls. Unless noted, the rule behind the calls is not given here.

The values below come from PubChem BioAssay.

Assay [1] can be described thus: rapamycin-like changes in RPL19A-GFP expression – cell-based, S. cerevisiae, multiplex flow cytometry, primary screen (AID 1862; in the data active = percent of DMSO control GFP below about 86%;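 note: lower values mimic rapamycin by blocking the RPL19A rise seen in DMSO cells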). The conditions noted are these: S. cerevisiae RPL19A-GFP strain, flow cytometry fluorescence, 3 h; at 10 µM; stronger effect = lower value. (A flow cytometer gives signals particle by particle.)
Assay [2] is described as follows: TOR pathway GLN3 branch reporter MEP2-GFP changes – S. cerevisiae, multiplex flow cytometry, primary screen (AID 1867;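 active = GFP response, as percent of the DMSO control, above the screen-wide mean plus 3 SD, about 139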;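 note: median GFP channel fluorescence of barcode-gated MEP2-GFP cells measured by flow cytometry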). The conditions noted are these: S. cerevisiae MEP2-GFP strain, 3 h, at 10 µM, stronger effect = higher value.
Assay [3] can be described thus: TOR pathway RTG branch CIT2 reporter changes – S. cerevisiae, GFP fusion, multiplex flow cytometry, primary screen (AID 1870;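 active = percent response above a set limit, the screen-wide mean plus 3 SD, cut at about 130% in these data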;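 note: barcoded CIT2-GFP strain pooled with four other GFP strains with rapamycin as positive control; median GFP fluorescence per well over plate mean of DMSO wells so 100% = DMSO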). The conditions noted are these: S. cerevisiae CIT2-GFP expression, 3 h, at 10 µM, stronger effect = higher value.
Assay [4] is described as follows: TOR pathway LAP4-GFP level changes – S. cerevisiae, multiplex flow cytometry, primary screen (AID 1873;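 active = GFP signal, as percent of the solvent control, above the screen mean plus 3 SD, about 149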). To be noted: S. cerevisiae LAP4-GFP expression, 3 h, at 10 µM, stronger effect = higher value.
A short description of assay [5]: yeast AGP1-GFP level changes, GLN3 branch – cell-based, multiplex flow cytometry, S. cerevisiae, primary screen (AID 1887;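 active = GFP signal above the screen-wide mean plus 3 SD, that is over about 124.5% of the solvent control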;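 note: AGP1-GFP fusion strain of S. cerevisiae within a five-strain barcoded multiplex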). The conditions noted are these: 3 h, at 10 µM, stronger effect = higher value.
The nature of assay [6]: reduced mouse 2C T cell binding to pMHC/ICAM-1 vesicles – MLPCN validation set, flow cytometry, LFA-1/ICAM-1 modulator project, pilot screen (AID 2523;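 active = response below a set limit, under 55% cells CD8-positive and vesicle-bound, and CD8 cells' 90th-percentile brightness under 279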;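 for vesicle binding response: mean PE anti-B7-1 fluorescence of CD8+ cells relative to row control; 100% = QL9-loaded vesicles with DMSO vehicle in the same plate row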). To be noted: 2C mouse CD8+ T cells, at 7 µM, stronger effect = lower value; double positive events: measured here: CD8+/vesicle+ event percentage.
In assay [7] the target is Integrin beta-1 (Homo sapiens) + Integrin alpha-4 (Homo sapiens) (UniProt P13612+P05556). In words: alpha4beta1 integrin LIBS antibody binding reduction – U937 cells, HUTS-21 mAb, flow cytometry, validation set, VLA-4 allosteric modulator project, pilot screen (AID 2674;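 active = inhibition above 50%, about 3 SD of the validation set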;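 note: antibody binding induced by the VLA-4 ligand LDV present at three times its Kd; 0% = LDV ligand with antibody and no compound and 100% = antibody without LDV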). The conditions noted are these: HUTS-21 LIBS mAb binding, at 6.7 µM, stronger effect = higher value.
Chain of Integrin beta-1 (Homo sapiens) + Integrin alpha-4 (Homo sapiens) (P05556 whole entry, looked up): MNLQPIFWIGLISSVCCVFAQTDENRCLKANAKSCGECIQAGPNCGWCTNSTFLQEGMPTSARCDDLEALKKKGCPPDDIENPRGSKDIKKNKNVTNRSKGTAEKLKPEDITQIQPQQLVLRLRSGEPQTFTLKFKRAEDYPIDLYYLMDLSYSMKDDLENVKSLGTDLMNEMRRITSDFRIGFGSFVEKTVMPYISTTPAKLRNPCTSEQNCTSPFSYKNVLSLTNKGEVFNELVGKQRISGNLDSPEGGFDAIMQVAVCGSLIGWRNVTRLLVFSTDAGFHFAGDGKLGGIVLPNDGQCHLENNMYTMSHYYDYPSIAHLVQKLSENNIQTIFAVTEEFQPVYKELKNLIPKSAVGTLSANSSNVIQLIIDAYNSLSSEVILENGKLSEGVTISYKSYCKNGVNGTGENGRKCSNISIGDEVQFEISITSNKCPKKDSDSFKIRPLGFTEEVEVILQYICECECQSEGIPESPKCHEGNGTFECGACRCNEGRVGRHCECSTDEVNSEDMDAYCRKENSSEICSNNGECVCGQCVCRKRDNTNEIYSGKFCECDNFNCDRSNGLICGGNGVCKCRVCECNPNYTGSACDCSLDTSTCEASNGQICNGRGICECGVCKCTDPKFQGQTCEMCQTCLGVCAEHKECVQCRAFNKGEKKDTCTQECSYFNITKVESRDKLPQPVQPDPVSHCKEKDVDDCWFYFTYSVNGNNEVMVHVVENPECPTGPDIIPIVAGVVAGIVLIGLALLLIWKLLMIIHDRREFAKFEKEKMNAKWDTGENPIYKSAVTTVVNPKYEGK
Chain of Integrin beta-1 (Homo sapiens) + Integrin alpha-4 (Homo sapiens) (P13612 whole entry, looked up): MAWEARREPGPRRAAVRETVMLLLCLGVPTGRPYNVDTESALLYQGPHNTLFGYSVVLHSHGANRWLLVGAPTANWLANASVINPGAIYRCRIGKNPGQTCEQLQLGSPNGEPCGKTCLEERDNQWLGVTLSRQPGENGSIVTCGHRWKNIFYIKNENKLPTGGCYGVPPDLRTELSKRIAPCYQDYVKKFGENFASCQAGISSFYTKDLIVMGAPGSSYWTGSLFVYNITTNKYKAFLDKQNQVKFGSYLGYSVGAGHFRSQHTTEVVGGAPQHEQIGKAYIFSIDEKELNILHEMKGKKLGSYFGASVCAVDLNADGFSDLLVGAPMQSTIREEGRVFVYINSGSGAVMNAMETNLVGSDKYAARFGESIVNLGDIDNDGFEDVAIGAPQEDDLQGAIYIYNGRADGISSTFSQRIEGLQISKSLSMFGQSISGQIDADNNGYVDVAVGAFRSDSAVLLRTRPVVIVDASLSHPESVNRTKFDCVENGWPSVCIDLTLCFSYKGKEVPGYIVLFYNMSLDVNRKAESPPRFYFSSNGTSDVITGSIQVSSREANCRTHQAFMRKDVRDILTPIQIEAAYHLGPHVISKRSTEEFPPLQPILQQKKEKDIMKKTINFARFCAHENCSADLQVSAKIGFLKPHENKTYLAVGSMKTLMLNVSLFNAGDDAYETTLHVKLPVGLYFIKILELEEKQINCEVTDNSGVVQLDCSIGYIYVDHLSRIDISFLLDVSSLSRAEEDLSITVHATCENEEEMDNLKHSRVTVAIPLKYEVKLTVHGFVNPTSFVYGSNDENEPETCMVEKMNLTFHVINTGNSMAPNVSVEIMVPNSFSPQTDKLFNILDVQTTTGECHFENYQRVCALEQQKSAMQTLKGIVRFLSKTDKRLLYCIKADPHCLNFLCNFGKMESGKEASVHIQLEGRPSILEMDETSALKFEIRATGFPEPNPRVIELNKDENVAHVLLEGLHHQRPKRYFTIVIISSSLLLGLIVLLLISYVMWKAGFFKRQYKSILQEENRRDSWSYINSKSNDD
The nature of assay [8]: calorie-restriction mimetic ROS inhibitors, yeast – validation compound set, pilot screen (AID 2706;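 active = superoxide response below 65% of plate, a cut near 3 SD across the whole screen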;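 note: yeast exposed to compound for one week at 30 degrees C before staining; 100% = mean of all compound wells on the same plate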). To be noted: S. cerevisiae aging, superoxide DHE fluorescence; at 10 µM; stronger effect = lower value.
The target of assay [9] is Beta-adrenergic receptor kinase 1 (Homo sapiens) (UniProt P25098). In words: GRK2 binders displacing RNA aptamer, biochemical, validation, human GRK2, bead flow cytometry (AID 488806;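 active = aptamer binding inhibition above 30%, about 3 SD of noise from non-fluorescent compounds; inactive = inhibition at or below 30%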). To be noted: bead-bound GRK2, FAM-aptamer displacement, at 10 µM, stronger effect = higher value.
Chain of Beta-adrenergic receptor kinase 1 (Homo sapiens) (P25098 whole entry, looked up): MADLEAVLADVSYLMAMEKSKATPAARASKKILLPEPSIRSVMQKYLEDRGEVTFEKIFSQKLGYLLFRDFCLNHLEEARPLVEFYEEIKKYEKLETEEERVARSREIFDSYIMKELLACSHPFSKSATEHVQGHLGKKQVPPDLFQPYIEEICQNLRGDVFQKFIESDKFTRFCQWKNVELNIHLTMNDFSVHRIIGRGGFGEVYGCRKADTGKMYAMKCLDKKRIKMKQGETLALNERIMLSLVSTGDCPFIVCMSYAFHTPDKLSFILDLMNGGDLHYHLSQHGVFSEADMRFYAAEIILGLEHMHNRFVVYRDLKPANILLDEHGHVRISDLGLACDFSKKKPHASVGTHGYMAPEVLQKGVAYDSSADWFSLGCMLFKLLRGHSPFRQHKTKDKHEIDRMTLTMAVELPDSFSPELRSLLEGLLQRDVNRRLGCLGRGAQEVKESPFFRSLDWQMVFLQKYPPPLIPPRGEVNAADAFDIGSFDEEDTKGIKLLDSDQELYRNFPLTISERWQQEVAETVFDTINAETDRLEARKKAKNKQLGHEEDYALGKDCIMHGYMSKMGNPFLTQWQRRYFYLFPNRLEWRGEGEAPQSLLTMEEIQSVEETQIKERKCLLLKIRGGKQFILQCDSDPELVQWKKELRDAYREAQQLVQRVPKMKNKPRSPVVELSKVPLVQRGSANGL
The target of assay [10] is Beta-2 adrenergic receptor (Homo sapiens) (UniProt P07550). Put plainly: agonist-induced loss of surface beta2AR – cell-based, FAP fluorogen, flow cytometry, validation set, pilot screen (AID 504459;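 active = percent response above 42, roughly 3 SD of non-fluorescent test compounds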;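 note: agonist-driven loss of surface beta2AR via internalization measured by FAP dye flow cytometry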). The conditions noted are these: Am2.2-beta2AR cells, at 10 µM, stronger effect = higher value.
Chain of Beta-2 adrenergic receptor (Homo sapiens) (P07550 whole entry, looked up): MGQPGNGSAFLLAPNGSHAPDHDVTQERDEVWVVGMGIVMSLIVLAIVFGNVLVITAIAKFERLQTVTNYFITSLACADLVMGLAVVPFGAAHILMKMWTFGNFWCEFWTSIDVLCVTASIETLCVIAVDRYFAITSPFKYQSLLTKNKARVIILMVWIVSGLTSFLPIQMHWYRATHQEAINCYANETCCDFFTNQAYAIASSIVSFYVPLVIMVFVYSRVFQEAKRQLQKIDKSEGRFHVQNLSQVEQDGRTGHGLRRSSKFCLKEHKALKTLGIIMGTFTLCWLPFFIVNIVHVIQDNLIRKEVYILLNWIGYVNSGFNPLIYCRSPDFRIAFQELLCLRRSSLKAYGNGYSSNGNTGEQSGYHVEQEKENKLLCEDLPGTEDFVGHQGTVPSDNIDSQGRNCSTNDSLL
The target of assay [11] is AP-2 complex subunit beta (Homo sapiens) (UniProt P63010). Put plainly: beta-arrestin/AP2 interaction blockers – biochemical, validation set, GST-AP2 beads, flow cytometry, pilot screen (AID 504541;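 active = inhibition above 54%, about 3 SD of non-fluorescent compounds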;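 note: AP2 carries R879A mutation and is captured from E. coli lysate; bead-bound FITC arrestin peptide fluorescence measuring arrestin peptide binding to AP2; 0% = DMSO wells and 100% = excess unlabeled arrestin peptide control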). To be noted: FITC arrestin peptide, at 10 µM, stronger effect = higher value.
A short description of assay [12]: cytosolic pH regulators acting via V-ATPase – S. cerevisiae, pHLuorin, HTS validation (AID 504600; in the data active = response above about 15%;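 note: plate controls were DMSO for no effect and reference compound for full effect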). The conditions noted are these: V-ATPase proton transport, at 10 µM, stronger effect = higher value.
The subject of assay [13] is anti-desmoglein-3 scFv antibody binding to human DSG3. Put plainly: blockers of pathogenic pemphigus antibody–desmoglein-3 binding – biochemical, validation compound set, bead-based, flow cytometry, pilot screen (AID 588368;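 active = binding below the plate cutoff, the plate median minus 3 SD, with a reading above zero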;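 note: signal is the median channel fluorescence of bead-bound GFP antibody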). To be noted: Protein G beads, DSG3-Fc, scFv-GFP binding, at 10 µM, stronger effect = lower value.
Assay [14] has as its system Botulinum neurotoxin type F light chain protease (Clostridium botulinum). Put plainly: Clostridium botulinum type F light chain protease inhibitors, microsphere substrate cleavage, validation (AID 588459). To be noted: multiplex microsphere protease substrate cleavage assay, flow cytometry; at 10 µM; stronger effect = higher value.
In assay [15] the target is Botulinum neurotoxin type A (Clostridium botulinum) (UniProt P0DPI0). Put plainly: BoNT/A light chain protease inhibitors, biochemical, multiplex microsphere flow cytometry, validation set (AID 588460). To be noted: at 10 µM, stronger effect = higher value.
Chain of Botulinum neurotoxin type A (Clostridium botulinum) (P0DPI0 whole entry, looked up): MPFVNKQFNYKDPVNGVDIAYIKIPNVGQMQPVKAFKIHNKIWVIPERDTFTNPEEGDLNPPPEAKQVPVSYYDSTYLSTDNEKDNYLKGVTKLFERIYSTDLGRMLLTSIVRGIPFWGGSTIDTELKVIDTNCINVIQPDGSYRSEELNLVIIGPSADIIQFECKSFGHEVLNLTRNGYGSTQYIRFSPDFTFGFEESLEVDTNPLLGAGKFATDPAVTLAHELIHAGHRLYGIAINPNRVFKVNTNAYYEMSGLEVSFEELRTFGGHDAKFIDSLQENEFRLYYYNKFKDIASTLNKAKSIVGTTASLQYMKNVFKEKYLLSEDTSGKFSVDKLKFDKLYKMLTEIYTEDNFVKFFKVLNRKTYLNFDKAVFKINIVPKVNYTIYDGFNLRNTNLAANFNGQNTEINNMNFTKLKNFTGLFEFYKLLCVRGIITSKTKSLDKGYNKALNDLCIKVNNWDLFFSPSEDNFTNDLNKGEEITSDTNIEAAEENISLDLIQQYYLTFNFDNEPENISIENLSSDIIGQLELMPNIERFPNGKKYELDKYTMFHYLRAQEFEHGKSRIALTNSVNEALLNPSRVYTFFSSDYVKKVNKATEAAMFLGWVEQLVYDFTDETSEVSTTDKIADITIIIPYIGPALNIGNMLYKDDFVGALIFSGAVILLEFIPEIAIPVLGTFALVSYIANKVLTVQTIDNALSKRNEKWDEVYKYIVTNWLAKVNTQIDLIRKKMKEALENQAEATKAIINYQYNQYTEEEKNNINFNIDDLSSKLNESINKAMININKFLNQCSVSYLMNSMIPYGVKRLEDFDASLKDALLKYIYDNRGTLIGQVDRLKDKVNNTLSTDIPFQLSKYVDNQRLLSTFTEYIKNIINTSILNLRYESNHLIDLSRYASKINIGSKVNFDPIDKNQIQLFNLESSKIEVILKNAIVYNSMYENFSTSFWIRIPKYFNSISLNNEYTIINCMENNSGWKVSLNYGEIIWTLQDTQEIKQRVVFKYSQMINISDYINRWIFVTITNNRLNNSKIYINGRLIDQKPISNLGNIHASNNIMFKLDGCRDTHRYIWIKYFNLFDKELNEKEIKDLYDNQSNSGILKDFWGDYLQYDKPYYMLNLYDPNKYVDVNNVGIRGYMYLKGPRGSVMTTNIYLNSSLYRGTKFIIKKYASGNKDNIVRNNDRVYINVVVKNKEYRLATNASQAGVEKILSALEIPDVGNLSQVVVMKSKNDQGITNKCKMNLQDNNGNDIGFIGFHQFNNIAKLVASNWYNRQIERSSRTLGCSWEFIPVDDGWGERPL
Assay [16] has as its target Lethal factor (Bacillus anthracis) (UniProt P15917). Put plainly: Bacillus anthracis lethal factor inhibition, microsphere flow cytometry protease assay, validation at 10 µM (AID 588461). The conditions noted are these: multiplex microsphere protease cleavage assay, stronger effect = higher value.
Assay [17] can be described thus: Nile Red efflux blockade in pump-expressing yeast – validation compound set, multiplex, phenotypic, pilot screen (AID 588506;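 active = efflux inhibition above 0.42, the validation set average plus 4 SD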;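 note: Nile Red retained in cells so higher fluorescence means more efflux inhibition; 0 = negative control wells and 1 = enniatin B 25 µM full block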). To be noted: S. cerevisiae pump-expressing triplex, Nile Red efflux flow cytometry; at 10 µM; stronger effect = higher value.
The target of assay [18] is ATP-binding cassette sub-family B member 6 (Homo sapiens) (UniProt Q9NP58). Put plainly: blockers of ABCB6-driven porphyrin uptake – K562-ABCB6 cells, flow cytometry, validation set, pilot screen (AID 588550;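 active = inhibition above the screen-wide mean plus 3 SD, about 51%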;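 note: 0% = DMSO wells and 100% = benzethonium chloride 70 µM positive control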). The conditions noted are these: K562-ABCB6 porphyrin accumulation, 1 h, at 10 µM, stronger effect = higher value.
Chain of ATP-binding cassette sub-family B member 6 (Homo sapiens) (Q9NP58 whole entry, looked up): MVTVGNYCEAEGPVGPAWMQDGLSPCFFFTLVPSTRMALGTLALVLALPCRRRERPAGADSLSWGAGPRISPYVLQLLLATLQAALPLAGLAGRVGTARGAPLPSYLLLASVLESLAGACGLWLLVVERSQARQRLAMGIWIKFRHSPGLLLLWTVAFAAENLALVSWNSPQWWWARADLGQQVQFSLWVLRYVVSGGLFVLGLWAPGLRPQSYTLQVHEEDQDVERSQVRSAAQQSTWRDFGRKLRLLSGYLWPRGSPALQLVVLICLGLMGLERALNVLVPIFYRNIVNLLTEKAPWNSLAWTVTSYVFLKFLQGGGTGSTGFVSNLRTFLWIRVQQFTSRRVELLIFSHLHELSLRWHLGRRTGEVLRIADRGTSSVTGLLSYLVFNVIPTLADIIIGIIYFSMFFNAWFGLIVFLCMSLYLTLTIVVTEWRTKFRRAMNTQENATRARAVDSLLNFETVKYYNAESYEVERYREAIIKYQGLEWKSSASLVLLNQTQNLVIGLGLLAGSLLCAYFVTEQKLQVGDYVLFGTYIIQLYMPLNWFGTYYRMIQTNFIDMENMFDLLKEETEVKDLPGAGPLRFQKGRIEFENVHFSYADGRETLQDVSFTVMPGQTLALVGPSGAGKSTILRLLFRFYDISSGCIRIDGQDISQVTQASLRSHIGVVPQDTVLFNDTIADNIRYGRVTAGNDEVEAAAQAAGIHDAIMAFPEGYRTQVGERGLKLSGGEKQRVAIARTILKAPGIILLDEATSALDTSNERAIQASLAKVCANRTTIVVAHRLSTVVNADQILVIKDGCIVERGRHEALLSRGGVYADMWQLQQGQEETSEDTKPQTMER
A short description of assay [19]: AML differentiation inducers, ER-HoxA9 marrow cells – cell-based, GFP/MAC1 double positive, flow cytometry, validation set, primary screen (AID 588685;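 active = differentiation response of at least 50%, scaled between solvent and reference control, from cells with both markers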;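 note: compound exposure lasts four days before antibody staining and flow analysis; 0% = DMSO wells and 100% = 5 µM fulvestrant positive control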). To be noted: stronger effect = higher value.

A word on the inhibition: it is the change of the read-out against control, counted positive when it falls. For the molecule `COc1ccc(-c2nc3ccccc3c(=O)o2)cc1`, in assay [1], the percent of DMSO control GFP was 103% (inactive). Moreover, the GFP response vs DMSO is 95.2% (inactive) in assay [2] and 106% (inactive) in assay [4]. Besides, the percent response of DMSO control in [3] was 92% (inactive). Also, the GFP response, % of DMSO in [5] was 87.9% (inactive). Besides, the double positive events in assay [6] is 78.9%. Further, the vesicle binding response in [6] was 308% (inactive). For the same molecule, the inhibition in assay [7] is -19.5% (inactive); in assay [11], -5.48% (inactive); in assay [14], 1.8% (inactive); in assay [15] it was 1.3% (inactive); in assay [16], 0.8% (inactive); in assay [18], -2% (inactive). The superoxide response (% of plate) in [8] was 99.5% (inactive). In addition, the aptamer binding inhibition in [9] is 1% (inactive). The response in assay [10] is 12.6% (inactive); in [12] it was -0.56% (inactive). Also, the binding (% of control) in [13] was 102% (inactive). The efflux inhibition (fraction of control) in assay [17] was 0.22 (inactive). Further, in assay [19], the differentiation response is 2.4% (inactive).
Regarding `CC12CCC3C(CC=C4CC(O)CCC43C)C1C/C(=C\c1cccc(F)c1)C2=O` (stereo not given), the percent of DMSO control GFP in assay [1] is 98.2% (inactive). The GFP response vs DMSO is 103% (inactive) in assay [2] and 113% (inactive) in assay [4]. In addition, the percent response of DMSO control in assay [3] was 95.1% (inactive). In addition, the GFP response, % of DMSO in [5] is 102% (inactive). The double positive events in assay [6] amounted to 63.9%. The vesicle binding response in assay [6] was 171% (inactive). Also, the inhibition in assay [7] is -7.08% (inactive); in [11], 9.38% (inactive); in [14] it was -0.7% (inactive); in assay [15], -0.1% (inactive); in [16] it was -1.4% (inactive); in [18] it was -1% (inactive). For the same molecule, the superoxide response (% of plate) in [8] was 100% (inactive). Besides, the aptamer binding inhibition in assay [9] was 3% (inactive). In addition, the response in assay [10] was -8.92% (inactive); in assay [12], -4.42% (inactive). Moreover, the binding (% of control) in assay [13] was 98.7% (inactive). In addition, in [17], the efflux inhibition (fraction of control) is -0.13 (inactive). In addition, the differentiation response in assay [19] is 2.89% (inactive).
As for `C=C1CC[C@@]2(O)[C@H]3Cc4ccc(O)c5c4[C@@]2(CCN3CC2CC2)[C@H]1O5`, in assay [1], the percent of DMSO control GFP was 107% (inactive). The GFP response vs DMSO in [2] was 95.1% (inactive); in assay [4] it was 90.1% (inactive). Moreover, the percent response of DMSO control in [3] is 109% (inactive). Also, in assay [5], the GFP response, % of DMSO is 102% (inactive). Moreover, the double positive events in assay [6] was found to be 64.3%. Besides, the vesicle binding response in assay [6] was 1650% (inactive). In addition, the inhibition was 14.1% (inactive) in [7]; -7.26% (inactive) in [11]; 2.7% (inactive) in assay [14]; -0.2% (inactive) in [15]; 8.1% (inactive) in assay [16]; 13% (inactive) in assay [18]. Also, in [8], the superoxide response (% of plate) was 98.9% (inactive). For the same molecule, in assay [9], the aptamer binding inhibition is -2% (inactive). For the same molecule, the response is -8.78% (inactive) in [10] and 5.8% (inactive) in [12]. In addition, in [13], the binding (% of control) was 99% (inactive). Further, the efflux inhibition (fraction of control) in assay [17] is -0.26 (inactive). Further, in assay [19], the differentiation response is 10% (inactive).
Regarding `c1ccc2c(c1)Nc1ccccc1S2`, the percent of DMSO control GFP in [1] was 92.8% (inactive). In addition, the GFP response vs DMSO is 139% (inactive) in assay [2] and 81.4% (inactive) in assay [4]. Further, the percent response of DMSO control in assay [3] is 95.2% (inactive). Further, the GFP response, % of DMSO in [5] was 84.7% (inactive). Besides, the double positive events in [6] was determined as 61.9%. Besides, in [6], the vesicle binding response was 121% (inactive). Moreover, the inhibition in [7] was 12.3% (inactive); in assay [11], 9.01% (inactive); in [14], -1.5% (inactive); in assay [15], 0.5% (inactive); in assay [16], -2.6% (inactive); in [18] it was 9% (inactive). For the same molecule, the superoxide response (% of plate) in assay [8] is 81.7% (inactive). The aptamer binding inhibition in assay [9] was 2% (inactive). Besides, the response is 1.66% (inactive) in [10] and -2.45% (inactive) in assay [12]. In addition, the binding (% of control) in assay [13] was 100% (inactive). Moreover, in [17], the efflux inhibition (fraction of control) is 0.27 (inactive). The differentiation response in [19] was 1.64% (inactive).
